Data published in PubChem BioAssay AID602371 (National Center for Advancing Translational Sciences (NCATS), 2012).
Results filed as inconclusive are left out. The source made the active and inactive calls. Calls come from the whole dose curve; as a rule, active = well fitted inhibition curve with a large enough effect; inconclusive = small, poorly fitted or top-dose-only effect; inactive = flat fitted curve, though single readings scatter.

Experiment: qHTS Assay for Inhibitors of Bacillus subtilis Sfp phosphopantetheinyl transferase (PPTase): SAR in B subtilis 168
Details: Bacillus subtilis 168 growth inhibition
Text: The covalent attachment of a phosphopantetheinyl (4'-PP) arm to a variety of synthases and other proteins is a key posttranslational protein modification. The 4'-PP is installed on the proteins post-translationally from coenzyme A (CoA) on a conserved serine residue by action of phosphopantetheinyl transferase (PPTase) enzymes. Phosphopantetheinylation is essential for synthase activity, and removal of the PPTase gene precludes natural product synthesis in microorganisms, or in the case of fatty acid biosynthesis, renders the organism unviable. PPTase enzymes belong to a distinct structural superfamily. Within bacteria, these enzymes are grouped into two classes based upon primary structure, the AcpS-Type and Sfp-Type PPTases.
Sfp-type PPTases, corresponding to an activator of surfactin production in Bacillus subtilis, are responsible for modifying type I polyketide and nonribosomal peptide synthases of prokaryotes. Sfp-type PPTases are responsible for the activation of a variety of pathogen-associated virulence factors. Among these compounds are toxins such as mycolactone from Mycobacterium ulcerans, siderophores such as vibriobactin from Vibrio cholerae or mycobactin from Mycobacterium tuberculosis, as well as the mycolic acids which form the waxy cell wall of Mycobacteria. The biosyntheses of these natural products are considered attractive targets for drug design.
In search of small molecule Sfp-PPTase inhibitors, a fluorescence quenching assay was developed for detection of Bacillus subtilis Sfp-PPTase enzymatic activity in a miniaturized high-throughput format. The consensus ybbr acceptor peptide […] was N-terminally labeled with Black Hole Quencher-2 (BHQ-2) and used in combination with rhodamine-labeled coenzyme A as a co-substrate.
Phosphopantetheinyl transfer is a process essential to cellular viability and maintenance. Cell-permeable and stable compounds acting as PPTase inhibitors are anticipated to be antimicrobial agents in organisms with complimenting genotypes. […] This experiment evaluated a series of test compounds for antimicrobial activity with B. subtilis 168 (genotype: acpS+ and sfp-), a strain that contains a frameshift mutation in the sfp locus and thus requires a functional AcpS gene product for viability. [Mootz HD, 2001] This strain is expected to be sensitized to cell-permeable AcpS inhibitors, and insensitive to Sfp inhibitors.
NIH Chemical Genomics Center [NCGC]
NIH Molecular Libraries Probe Centers Network [MLPCN]
Assay Submitter (PI): Michale Burkart, University of California, San Diego
Bacillus subtilis 168 is maintained on lysogeny broth (LB) solidified by the addition of 1.5% w/v agar. Single colonies were used to LB medium (2 mL) and shaken overnight at 30 deg C. In the morning, this culture (100 uL) was used to seed a fresh LB medium (10 mL) and was shaken at 30 degC until the culture OD600 reached 0.5. This culture was diluted 1:100 in fresh LB medium to provide the inoculum below.
Bacterial susceptibility.
LB medium (2 uL) is dispensed into wells of a sterile white 1536-well plate. Test compounds (23 nL) prepared as serial dilutions in DMSO are added to the plate by pintool transfer. Innoculum (2 uL) is added, the plates are covered with a vented Kalypsys assay lid and incubated at 30 deg C. After 5 h, Bac-Titer Glo (4 uL; Promega Corp, Madison, WI) is added to the plates. They are incubated 10 minutes at room temperature and then the luminescence detected in a ViewLux multimodal plate reader.

Potency, active:
FC(F)(F)c1cc(N2CCN(C(=S)Nc3cc(Cl)ccn3)CC2)cc(C(F)(F)F)c1 6.63 µM
S=C(Nc1cc(Cl)ccn1)N1CCN(c2cccc(Cl)c2Cl)CC1 16.7 µM
COc1ccnc(NC(=S)N2CCN(c3cccc(Cl)c3Cl)CC2)c1 13.2 µM
Cc1ccnc(NC(=S)N2CC3CN(c4ncc(C(F)(F)F)cc4Cl)CC3C2)c1 (centres undefined) 16.7 µM
Cc1cc(C)nc(NC(=S)N2CCN(c3ccc(Cl)c(Cl)c3)CC2)c1 37.3 µM
Cc1cc(C)nc(NC(=S)N2CCN(c3ccc([N+](=O)[O-])cc3Cl)CC2)c1 14.8 µM
Cc1cc(C)nc(NC(=S)N2CC3CN(c4ccc(Cl)cc4C(F)(F)F)CC3C2)c1 (centres undefined) 11.8 µM
Cc1ccnc(NC(=S)N2CCN(c3cccc(N(C)C)c3)CC2)c1 46.9 µM
COc1ccnc(NC(=S)N2CCN(c3ncc(C(F)(F)F)cc3Cl)CC2)c1 18.7 µM
Cc1ccnc(NC(=S)N2CCN(c3cc(C(F)(F)F)cc(C(F)(F)F)c3)CC2)c1 14.8 µM
Cc1ccnc(NC(=S)N2CCN(c3cccc(C(F)(F)F)c3)CC2)c1 14.8 µM
Cc1cc(C)nc(NC(=S)N2CCN(c3ccc(Cl)cc3Cl)CC2)c1 33.2 µM
CSC(Cc1ccc(Cl)cc1)C(=O)Nc1ccc(Cl)cc1C(=O)O (centres undefined) 23.5 µM
Cc1cc(C)nc(NC(=S)N2CCN(c3cc(Br)cc(C(F)(F)F)c3)CC2)c1 16.7 µM
FC(F)(F)c1cccc(N2CCN(C(=S)Nc3cc(C(F)(F)F)ccn3)CC2)c1 16.7 µM
Cc1ccnc(NC(=S)N2CCCN(c3cccc(C(F)(F)F)c3)CC2)c1 11.8 µM
COc1ccnc(NC(=S)N2CCN(c3ccc(Cl)cc3Cl)CC2)c1 16.7 µM
Cc1ccnc(NC(=S)N2CC3CN(c4cccc(C(F)(F)F)c4)CC3C2)c1 (centres undefined) 8.35 µM
Cc1ccnc(NC(=S)Nc2cccc(C(F)(F)F)c2)c1 18.7 µM
